# Assay results as given in PubChem BioAssay (Tox21).
# Unmarked numbers belong to inactive results. Where a call stands in place of a potency, no number is given. Active and inactive are the calls of the source. Unless noted, calls follow the shape of the dose curve; as a rule, active = well fitted curve in the direction sought with a large enough effect in the repeat runs; inconclusive = weak or mixed curves; inactive = no such curve, though single readings can be large; an effect the other way counts as inactive or inconclusive.
# Assays:
# [1] = qHTS assay to identify small molecule antagonists of the thyroid receptor (TR) signaling pathway (AID 743065); also: nearly all actives have a fitted effect of over 55% in size; also: potency is read from the fitted curve at half-maximal effect
# Summary of the method: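 Antagonism measured as loss of luciferase signal in GH3 cells stably carrying a TRE-luciferase reporter, co-treated with compound and T3 (1 nM final) for 23.5 h at 37 C. Viability was read in the same well by CellTiter-Fluor.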
# [2] = system: thyroid hormone receptor (rat, GH3 cells); experiment: qHTS assay to identify small molecule agonists of the thyroid receptor (TR) signaling pathway (AID 743066; calls by dose curve)
# [3] = biological target: Estrogen receptor (Homo sapiens) (UniProt P03372); experiment: qHTS assay to identify small molecule agonists of the estrogen receptor alpha (ER-alpha) signaling pathway (AID 743075; calls by dose curve;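 also: HEK293 GripTite cells with ER-alpha and UAS-driven beta-lactamase reporter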)
# Sequence of Estrogen receptor (Homo sapiens) (P03372 whole entry, looked up): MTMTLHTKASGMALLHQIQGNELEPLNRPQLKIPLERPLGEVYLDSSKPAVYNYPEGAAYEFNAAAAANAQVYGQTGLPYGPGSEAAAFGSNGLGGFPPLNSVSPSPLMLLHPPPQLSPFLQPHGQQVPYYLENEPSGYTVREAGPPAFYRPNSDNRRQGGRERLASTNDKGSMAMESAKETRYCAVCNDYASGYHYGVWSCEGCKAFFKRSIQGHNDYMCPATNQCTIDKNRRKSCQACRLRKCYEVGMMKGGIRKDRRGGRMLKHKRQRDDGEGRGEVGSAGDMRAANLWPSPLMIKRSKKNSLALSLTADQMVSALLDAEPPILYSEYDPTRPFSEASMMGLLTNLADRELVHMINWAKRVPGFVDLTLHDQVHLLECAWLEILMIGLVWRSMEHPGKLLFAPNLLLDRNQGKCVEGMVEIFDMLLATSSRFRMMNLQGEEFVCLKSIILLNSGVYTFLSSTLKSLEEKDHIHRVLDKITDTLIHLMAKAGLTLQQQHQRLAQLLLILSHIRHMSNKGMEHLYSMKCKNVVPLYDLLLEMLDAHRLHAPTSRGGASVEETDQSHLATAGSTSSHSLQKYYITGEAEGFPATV
# [4] = qHTS assay to identify small molecule antagonists of the estrogen receptor alpha (ER-alpha) signaling pathway using the BG1 cell line (AID 743080; calls by dose curve;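 also: BG1 cells stimulated with 17beta-estradiol alongside compound; nearly all actives have a fitted effect of over 25% in size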)
# Summary of the method: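 BG1Luc4E2, endogenous ER-alpha, 4xERE-luc; 5 d charcoal-stripped FBS, phenol red free; 24 h plating; cpd + 17beta-estradiol 21.5 h, 37 C/5% CO2; CellTiter-Fluor viability 30 min, then ONE-Glo luciferase 30 min RT.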
# Aromatase (Homo sapiens) = Aromatase (Homo sapiens) (UniProt P11511); experiment: qHTS assay to identify aromatase inhibitors (AID 743083); also: nearly all actives have a fitted effect of over 55% in size; also: potency is read from the fitted curve at half-maximal effect
# Sequence of Aromatase (Homo sapiens) (P11511 whole entry, looked up): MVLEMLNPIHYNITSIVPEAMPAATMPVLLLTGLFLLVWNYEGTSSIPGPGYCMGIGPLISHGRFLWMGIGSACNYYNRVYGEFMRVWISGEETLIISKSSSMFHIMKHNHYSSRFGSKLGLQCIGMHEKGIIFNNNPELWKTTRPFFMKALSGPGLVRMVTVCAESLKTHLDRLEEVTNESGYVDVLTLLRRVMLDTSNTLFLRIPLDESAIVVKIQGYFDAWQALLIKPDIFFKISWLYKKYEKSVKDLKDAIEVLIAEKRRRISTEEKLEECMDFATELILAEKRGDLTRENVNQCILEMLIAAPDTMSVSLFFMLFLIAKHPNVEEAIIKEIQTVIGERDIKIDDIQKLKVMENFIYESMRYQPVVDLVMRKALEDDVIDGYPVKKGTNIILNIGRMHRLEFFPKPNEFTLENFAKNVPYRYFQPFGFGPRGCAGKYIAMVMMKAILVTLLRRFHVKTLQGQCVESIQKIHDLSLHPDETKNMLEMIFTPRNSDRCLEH
# [5] = biological target: Aryl hydrocarbon receptor (Homo sapiens) (UniProt P35869); experiment: qHTS assay to identify small molecule that activate the aryl hydrocarbon receptor (AhR) signaling pathway (AID 743085); also: nearly all actives have a fitted effect of over 15% in size; also: potency is read from the fitted curve at half-maximal effect;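 as to activation: HG2L7.5c1 human HepG2 liver cells with stably integrated DRE-driven firefly reporter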
# Sequence of Aryl hydrocarbon receptor (Homo sapiens) (P35869 whole entry, looked up): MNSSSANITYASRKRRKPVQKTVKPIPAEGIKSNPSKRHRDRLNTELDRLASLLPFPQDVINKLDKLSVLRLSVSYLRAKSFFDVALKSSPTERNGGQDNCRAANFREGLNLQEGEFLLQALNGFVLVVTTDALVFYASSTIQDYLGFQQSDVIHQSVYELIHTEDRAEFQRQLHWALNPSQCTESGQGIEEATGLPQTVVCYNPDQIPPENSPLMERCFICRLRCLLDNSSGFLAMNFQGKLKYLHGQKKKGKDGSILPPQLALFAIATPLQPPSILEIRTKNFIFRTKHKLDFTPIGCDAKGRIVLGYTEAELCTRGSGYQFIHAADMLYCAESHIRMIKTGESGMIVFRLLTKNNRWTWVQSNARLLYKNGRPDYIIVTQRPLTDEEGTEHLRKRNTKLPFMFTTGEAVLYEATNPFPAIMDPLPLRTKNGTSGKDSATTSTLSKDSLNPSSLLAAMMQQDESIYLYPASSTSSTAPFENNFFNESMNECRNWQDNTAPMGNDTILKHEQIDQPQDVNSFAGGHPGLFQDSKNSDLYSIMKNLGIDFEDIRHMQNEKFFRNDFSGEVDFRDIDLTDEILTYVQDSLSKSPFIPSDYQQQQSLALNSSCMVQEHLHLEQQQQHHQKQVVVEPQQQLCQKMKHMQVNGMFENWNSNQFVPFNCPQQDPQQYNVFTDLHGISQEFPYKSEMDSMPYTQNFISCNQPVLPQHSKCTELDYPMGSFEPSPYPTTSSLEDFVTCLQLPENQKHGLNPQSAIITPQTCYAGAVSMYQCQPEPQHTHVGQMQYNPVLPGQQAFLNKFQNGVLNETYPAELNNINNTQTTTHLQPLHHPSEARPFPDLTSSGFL
# Summary of the method: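 Luminescence read-out: ONE-Glo reagent, 30 min at room temperature, in HG2L7.5c1 HepG2 reporter cells treated 24 h at 37C. Viability was measured beforehand by CellTiter-Fluor fluorescence after 30 min at 37C.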
# [6] = qHTS assay to identify small molecule phospholipidosis (PLD) inducers (AID 1259344; active = well fitted curve in the direction sought with a large enough effect; inconclusive = small, poorly fitted or top-dose-only effect, or another doubt; inactive = no such curve, though single readings can be large; an effect the other way counts as inactive or inconclusive)
# Summary of the method: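 Phospholipidosis is scored by imaging LipidTOX-stained pits in HepG2 cells exposed to compound for 24 h at 37 C; pit counts and integrated intensities per well and per cell serve as outputs.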
# [7] = biological target: Nuclear receptor subfamily 1 group I member 2 (Rattus norvegicus) (UniProt Q9R1A7); experiment: Rat pregnane X receptor (rPXR) activation by small molecules, qHTS assay (AID 1346983); settings: rPXR luciferase reporter cells, One-Glo luminescence, 24 h; max activation: stronger effect = higher value; also: nearly all actives have a fitted effect of over 20% in size; also: potency is read from the fitted curve at half-maximal effect
# Sequence of Nuclear receptor subfamily 1 group I member 2 (Rattus norvegicus) (Q9R1A7 whole entry, looked up): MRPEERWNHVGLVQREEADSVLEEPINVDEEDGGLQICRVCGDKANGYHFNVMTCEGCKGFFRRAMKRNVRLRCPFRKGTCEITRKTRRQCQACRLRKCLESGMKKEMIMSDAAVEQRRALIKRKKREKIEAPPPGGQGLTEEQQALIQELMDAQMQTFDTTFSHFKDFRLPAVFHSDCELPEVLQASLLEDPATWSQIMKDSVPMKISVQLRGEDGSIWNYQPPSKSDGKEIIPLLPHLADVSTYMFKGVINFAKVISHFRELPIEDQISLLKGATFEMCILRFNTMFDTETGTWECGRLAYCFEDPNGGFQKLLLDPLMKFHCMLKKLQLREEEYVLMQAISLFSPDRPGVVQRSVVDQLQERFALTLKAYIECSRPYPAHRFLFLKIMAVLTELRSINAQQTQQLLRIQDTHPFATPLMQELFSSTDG
# Summary of the method: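 Luminescent readout (One-Glo luciferase, 30 min room temperature) followed 24 hr compound treatment at 37 C of rPXR cells plated 2,000 per well and preincubated 5hr; qHTS format with compounds delivered in DMSO.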
# [8] = biological target: Nuclear receptor subfamily 1 group I member 2 (Homo sapiens) (UniProt O75469); experiment: CYP3A4 induction through human pregnane X receptor (PXR) by small molecules, qHTS assay (AID 1346984); also: nearly all actives have a fitted effect of over 40% in size; also: potency is read from the fitted curve at half-maximal effect
# Summary of the method: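 Luminescence readout: luciferase signal after One-Glo (30 min, room temperature), following 3 h at 37C with 3uM final Luciferin-IPA P450 substrate. Cells were DPX-2 (HepG2, PXR/CYP3A4-luc co-transfected) dosed for 24 h.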
# [9] = biological target: Nuclear receptor subfamily 1 group I member 2 (Homo sapiens) (UniProt O75469); experiment: Human pregnane X receptor (PXR) activation by small molecules, qHTS assay (AID 1346985); also: nearly all actives have a fitted effect of over 40% in size; also: potency is read from the fitted curve at half-maximal effect
# Summary of the method: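 DPX-2 cells (HepG2 co-transfected with a PXR response element and a CYP3A4-promoter luciferase construct) were seeded at 2,000 per well, rested 5 hr at 37C, then exposed to DMSO-dissolved compounds for 24 hr. Activation was read as luciferase luminescence.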
# [10] = biological target: Estrogen receptor (Homo sapiens) (UniProt P03372); experiment: qHTS assay to identify small molecule antagonists of the estrogen receptor alpha (ER-alpha) signaling pathway (AID 743069; active = well fitted curve in the direction sought with a large enough effect in the signal ratio in the repeat runs, not every such curve was filed as active; inconclusive = weak or mixed curves, or effect the other way; inactive = no such curve, though single readings can be large or run the other way; the % refers to the signal ratio; also: potency is read from the fitted curve at half-maximal effect)
# Summary of the method: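 ER-alpha-UAS-bla GripTite HEK293 line; 2% charcoal-stripped FBS overnight; plated, 4 hr 37C/5% CO2; cpd in DMSO + 17beta-estradiol, 18 hr 37C; LiveBLAzer B/G FRET substrate 2 hr RT; fluorescence intensity.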
# [11] = qHTS assay to identify small molecule antagonists of the estrogen receptor alpha (ER-alpha) signaling pathway - cell viability counter screen (AID 743074; calls by dose curve;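 also: HEK293 cells carrying ER-alpha-UAS-bla reporter stimulated with 17beta-estradiol; nearly all actives have a fitted effect of over 45% in size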; also: potency is read from the fitted curve at half-maximal effect)
# [12] = qHTS assay to identify small molecule antagonists of the estrogen receptor alpha (ER-alpha) signaling pathway using the BG1 cell line - cell viability counter screen (AID 743081);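 also: compound given together with 17beta-estradiol as the ER stimulus; nearly all actives have a fitted effect of over 45% in size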; also: potency is read from the fitted curve at half-maximal effect
# [13] = qHTS assay to identify aromatase inhibitors - cell viability counter screen (AID 743084);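 also: cells stimulated with testosterone during compound exposure; nearly all actives have a fitted effect of over 55% in size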; also: potency is read from the fitted curve at half-maximal effect
# [14] = biological target: Peroxisome proliferator-activated receptor gamma (Homo sapiens) (UniProt P37231); experiment: qHTS assay to identify small molecule agonists of the peroxisome proliferator-activated receptor gamma (PPARg) signaling pathway (AID 743094; active = well fitted activation curve with a large enough effect in the signal ratio in the repeat runs, not every such curve was filed as active; inconclusive = weak or mixed curves, or effect the other way; inactive = no such curve, though single readings can be large or run the other way; the % refers to the signal ratio; also: potency is read from the fitted curve at half-maximal effect)
# Sequence of Peroxisome proliferator-activated receptor gamma (Homo sapiens) (P37231 whole entry, looked up): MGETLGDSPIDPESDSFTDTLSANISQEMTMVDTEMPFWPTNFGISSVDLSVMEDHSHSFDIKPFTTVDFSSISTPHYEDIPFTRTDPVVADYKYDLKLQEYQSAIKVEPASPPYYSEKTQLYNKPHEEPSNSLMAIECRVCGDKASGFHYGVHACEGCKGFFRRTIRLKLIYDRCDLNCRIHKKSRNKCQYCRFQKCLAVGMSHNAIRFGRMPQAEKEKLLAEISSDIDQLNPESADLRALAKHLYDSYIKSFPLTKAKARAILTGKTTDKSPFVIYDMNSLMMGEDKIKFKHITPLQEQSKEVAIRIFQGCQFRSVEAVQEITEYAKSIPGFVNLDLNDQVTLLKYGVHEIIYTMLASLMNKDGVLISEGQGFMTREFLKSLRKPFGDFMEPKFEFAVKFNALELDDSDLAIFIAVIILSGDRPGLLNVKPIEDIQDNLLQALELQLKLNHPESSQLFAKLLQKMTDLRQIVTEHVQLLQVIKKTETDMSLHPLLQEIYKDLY
# Summary of the method: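 Beta-lactamase FRET fluorescence was the read-out after a 1 h room-temperature substrate step, following 17 h compound treatment at 37C of HEK293H cells expressing a UAS-driven bla reporter responsive to PPARg.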
# [15] = qHTS assay to identify small molecule that activate the aryl hydrocarbon receptor (AhR) signaling pathway - cell viability counter screen (AID 743086); also: nearly all actives have a fitted effect of over 45% in size; also: potency is read from the fitted curve at half-maximal effect
# Summary of the method: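 Cytotoxicity counter screen: CellTiter-Fluor signal (30 min, 37 C) in 4000 HepG2 cells/well carrying the DRE-luciferase reporter, following 24 h compound exposure at 37 C.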
# [16] = biological target: Estrogen receptor (Homo sapiens) (UniProt P03372); experiment: qHTS assay to identify small molecule agonists of the estrogen receptor alpha (ER-alpha) signaling pathway using the BG1 cell line (AID 743079); settings: BG1Luc4E2 cells, ERE-luciferase agonist, 22 h; activation: at 70.3 µM (top of the series); also: nearly all actives have a fitted effect of over 20% in size; also: potency is read from the fitted curve at half-maximal effect
Structure (SMILES),Potency [1],Potency [2],Potency [3],Potency [4],Potency (Aromatase (Homo sapiens)),Potency [5],Potency [6],max activation [7] [%],Potency [8],Potency [9],Potency [10],Potency [11],Potency [12],Potency [13],Potency [14],Potency [15],Potency [16],Potency [7]
O=C(O)CN(CC(=O)O)CC1=CC2C(=CC1=O)Oc1cc(O)c(CN(CC(=O)O)CC(=O)O)cc1C21OC(=O)c2ccccc21 (configuration not stated),inactive,inactive,inactive,inactive,inactive,inactive,inactive,0.33,inactive,inactive,–,–,–,–,–,–,–,–
CCN(CC)CCC(=O)N1c2ccccc2Sc2ccc(C(F)(F)F)cc21,26.6 µM (active),–,inactive,inactive,inactive,inactive,inactive,-1.59,1 µM (active),6.31 µM (active),inactive,inactive,inactive,inactive,inactive,–,–,–
C/C1=C2N=C(/C=C3N=C(/C(C)=C4\[N-][C@@](C)([C@@H]5N=C1[C@](C)(CCC(=O)NCC(C)OP(=O)(O)O[C@H]1[C@@H](O)[C@@H](n6cnc7cc(C)c(C)cc76)O[C@@H]1CO)[C@H]5CC(N)=O)[C@@](C)(CC(N)=O)[C@@H]4CCC(N)=O)[C@@](C)(CC(N)=O)[C@@H]\3CCC(N)=O)C(C)(C)[C@@H]/2CCC(N)=O.CC(=O)O.[Co] (some centres not stated),11.9 µM (active),inactive,–,–,26.6 µM (active),inactive,inactive,-15.5,inactive,inactive,–,inactive,33.5 µM (active),23.7 µM (active),inactive,–,–,–
CC(C)(C)NCC(O)c1ccc(O)c(CO)n1 (configuration not stated),inactive,inactive,–,–,–,–,inactive,-0.193,inactive,inactive,–,inactive,inactive,–,–,inactive,–,–
c1ccc2cc(C3=NCCN3)ccc2c1,–,inactive,inactive,–,inactive,–,inactive,-0.34,inactive,inactive,inactive,inactive,inactive,inactive,inactive,inactive,inactive,–
OC[C@H]1OC([S-])[C@H](O)[C@@H](O)[C@@H]1O.[Au+] (some centres not stated),7.5 µM (active),–,inactive,inactive,inactive,inactive,inactive,-6.36,inactive,inactive,inactive,inactive,inactive,inactive,–,inactive,inactive,–
OCC(S)CS (configuration not stated),–,–,inactive,–,inactive,inactive,inactive,-4.08,inactive,inactive,inactive,inactive,inactive,inactive,–,inactive,inactive,–
O=C(OC1C[C@@H]2CC3C[C@H](C1)N2CC3=O)c1c[nH]c2ccccc12 (some centres not stated),29.8 µM (active),–,inactive,–,inactive,–,inactive,6.05,inactive,inactive,inactive,inactive,–,inactive,inactive,–,inactive,–
CN1c2cc(O)c(N=NC(N)=O)cc2CC1S(=O)(=O)O (configuration not stated),inactive,inactive,–,–,inactive,inactive,inactive,0.153,inactive,inactive,–,inactive,inactive,–,inactive,–,–,–
O=C(COc1ccc(Cl)cc1)OCCNC12CC3CC(CC(C3)C1)C2,–,–,inactive,–,inactive,inactive,inactive,-5.06,inactive,inactive,inactive,inactive,inactive,inactive,inactive,inactive,inactive,–
CO[C@H]1C[C@@H]2CC[C@@H](C)[C@@](O)(O2)C(=O)C(=O)N2CCCC[C@H]2C(=O)O[C@H]([C@H](C)C[C@@H]2CC[C@@H](OC(=O)C(C)(CO)CO)[C@H](OC)C2)CC(=O)[C@H](C)/C=C(\C)[C@@H](O)[C@@H](OC)C(=O)[C@H](C)C[C@H](C)/C=C/C=C/C=C/1C,–,–,inactive,–,inactive,inactive,inactive,0.976,inactive,inactive,inactive,inactive,inactive,inactive,inactive,inactive,23.7 µM (active),–
CCCCC(=O)N(Cc1ccc(-c2ccccc2-c2nn[nH]n2)cc1)[C@@H](C(=O)O)C(C)C,–,–,inactive,–,inactive,inactive,inactive,-1.58,inactive,inactive,inactive,inactive,inactive,inactive,inactive,inactive,inactive,–
CC[C@@]1(O)C[C@H](O[C@H]2C[C@H](N(C)C)[C@H](O[C@H]3C[C@H](O)[C@H](O[C@H]4CCC(=O)[C@H](C)O4)[C@H](C)O3)[C@H](C)O2)c2c(cc3c(c2O)C(=O)c2c(O)cccc2C3=O)[C@H]1C(=O)OC,–,–,–,–,2.66 µM (active),–,inactive,-18.5,inactive,inactive,6.01 µM [inconclusive] (active),inactive,–,26.6 µM (active),–,0.668 µM (active),2.98 µM (active),–
COc1ccc(C[C@H](C)NC[C@@H](O)c2ccc(O)c(NC=O)c2)cc1,–,inactive,inactive,inactive,–,inactive,inactive,-1.02,inactive,inactive,inactive,inactive,–,inactive,inactive,inactive,inactive,–
Cn1c(O)c(N=NC(N)=S)c2ccccc21,29.8 µM (active),–,inactive,–,–,1.06 µM (active),inactive,1.06,inactive,14.1 µM (active),–,inactive,–,–,21.3 µM (active),2.98 µM (active),inactive,–
CC(CCc1ccc(O)cc1)NCC(O)c1ccc(O)cc1 (configuration not stated),inactive,inactive,–,–,inactive,inactive,inactive,-0.789,inactive,inactive,–,inactive,inactive,–,inactive,inactive,–,–
CC(=O)N[C@@H]([C@@H](O)[C@H](O)[C@H](O)CO)[C@@H](O)CC(=O)C(=O)O,inactive,inactive,–,–,inactive,inactive,inactive,-0.275,inactive,inactive,–,inactive,inactive,inactive,inactive,inactive,–,–
CCOC(=O)c1cc(-c2ccccc2)nc2ccc(C)cc12,–,–,inactive,inactive,inactive,inactive,inactive,-2.37,inactive,inactive,–,inactive,inactive,inactive,–,inactive,inactive,–
N#CC(c1ccc(Cl)cc1)c1c(Cl)cc(-n2ncc(=O)[nH]c2=O)cc1Cl (configuration not stated),3.76 µM (active),–,inactive,–,inactive,inactive,inactive,12.6,inactive,inactive,–,–,inactive,inactive,–,inactive,inactive,–
CCCCCCCCCCCCCC[n+]1ccc(C)cc1,4.73 µM (active),–,inactive,–,8.41 µM (active),inactive,inactive,-19.6,inactive,inactive,–,–,–,–,–,–,–,–
CCCCCCCCCCCCCCCCCC(=O)OCC(C)O (configuration not stated),inactive,inactive,–,–,inactive,inactive,inactive,-10.2,inactive,inactive,–,inactive,21.1 µM (active),18.8 µM (active),inactive,33.5 µM (active),–,–
Oc1cc(O)cc(O)c1,–,inactive,–,–,inactive,inactive,inactive,-1.47,inactive,inactive,–,inactive,inactive,inactive,inactive,inactive,–,–
Cc1ccc(S(=O)(=O)NC(=O)N[C@@H](C)Cc2ccccc2)cc1,inactive,inactive,–,–,inactive,inactive,inactive,4.79,inactive,inactive,–,inactive,inactive,inactive,inactive,inactive,–,–
CC1(C)S[C@@H]2[C@H](NC(=O)C(C(=O)O)c3ccsc3)C(=O)N2[C@H]1C(=O)O (some centres not stated),–,–,inactive,inactive,inactive,inactive,inactive,-6.29,inactive,inactive,inactive,inactive,inactive,inactive,inactive,inactive,inactive,–
CCOc1ccc(N=Nc2ccc(N)cc2N)cc1,10.6 µM (active),inactive,–,–,inactive,0.944 µM (active),inactive,–,inactive,inactive,–,inactive,–,21.1 µM (active),inactive,–,–,3.16 µM (active)
C=Cc1c(C)c2cc3nc(cc4[nH]c(cc5nc(cc1[nH]2)C(C)=C5CCC(=O)OC)c(CCC(=O)O)c4C)[C@@]1(C)C3=CC=C(C(=O)OC)[C@H]1C(=O)OC,–,inactive,inactive,inactive,inactive,–,inactive,-3.53,inactive,inactive,–,inactive,–,–,inactive,inactive,inactive,–
CCCCCCCCCCCC(=O)N(CCO)CCO,–,inactive,inactive,inactive,inactive,inactive,inactive,-2.62,inactive,inactive,–,inactive,inactive,inactive,inactive,inactive,inactive,–
CCCCC/C=C\C/C=C\C/C=C\CCCCC(=O)O,–,inactive,–,–,inactive,inactive,inactive,-0.879,inactive,inactive,–,inactive,inactive,inactive,–,inactive,–,–
CC[C@H](C)[C@H]1O[C@]2(CC[C@@H]1C)C[C@@H]1C[C@@H](C/C=C(\C)[C@@H](O[C@H]3C[C@H](OC)[C@@H](O[C@H]4C[C@H](OC)[C@@H](O)[C@H](C)O4)[C@H](C)O3)[C@@H](C)/C=C/C=C3\CO[C@@H]4[C@H](O)C(C)=C[C@@H](C(=O)O1)[C@]34O)O2,–,–,–,–,inactive,inactive,inactive,-15.7,inactive,inactive,7.56 µM [inconclusive] (active),19 µM (active),–,inactive,–,inactive,–,–
